# Measurements reported in PubChem BioAssay (NCI).
# Compounds without any hit were thinned out: in the full panel of roughly 83,000, 20% have a hit.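 A percent growth of 40 corresponds to 60% growth inhibition; 0 means no net growth; -100 means all cells died. Active threshold: below 10.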 Values without a mark were called inactive. The source made the active and inactive calls.
# How the values were obtained:
# Test in all cases: NCI-60 one-dose screen, 48 h (100 = growth as untreated, 0 = no growth, -100 = all killed)
# SK-MEL-2 melanoma = details: 10 µM
# EKVX NSCLC = details: 10 µM
# SN12C renal = details: 10 µM
# UO-31 renal = details: 10 µM
# TK-10 renal = details: 10 µM unless noted
# ACHN renal = details: 10 µM
# CAKI-1 renal = details: 10 µM
# A498 renal = details: 10 µM
# CCRF-CEM leukemia = details: 10 µM
# MOLT-4 leukemia = details: 10 µM
SMILES,growth (SK-MEL-2 melanoma),growth (EKVX NSCLC),growth (SN12C renal),growth (UO-31 renal),growth (TK-10 renal),growth (ACHN renal),growth (CAKI-1 renal),growth (A498 renal),growth (CCRF-CEM leukemia),growth (MOLT-4 leukemia)
O=S(=O)(O)c1ccc(Cl)c(Cl)c1,103%,91.4%,97.9%,79.4%,100%,97.3%,84.8%,99.4%,103%,109%
COc1cc(/C=N\Nc2ccccc2)ccc1OC(=O)c1ccccc1,64.3%,66.1%,79.4%,21.5%,96.2%,45.2%,40.3%,–,37.4%,–
C/C(O)=C(\C=N\C(N)=S)C(=O)Nc1ccccc1,107%,106%,94.1%,91.5%,124%,103%,97.8%,98.6%,–,103%
O=C1C=C(O)C(=O)C=C1O,107%,102%,107%,79.2%,102%,97.2%,97.4%,92.4%,–,91.3%
O=c1[nH]cc(Cl)cc1O,89%,82.2%,95%,62.4%,89.4%,62.2%,85.9%,–,49%,–
Nc1ncnc2c1nc(N)n2C1OC(CO)C(O)C1O (centres undefined),-11.6% (active),-33.2% (active),-22.8% (active),-53.9% (active),-14.2% (active),2.76% (active),-28.6% (active),-80.3% (active),1.73% (active),1.73% (active)
Cc1cccc(CO)c1,110%,113%,106%,92.9%,108%,111%,100%,108%,110%,106%
COc1cc(C(=O)NC(=S)Nc2ccc3ccccc3c2)cc(OC)c1OC,83.6%,102%,104%,66.7%,117%,93.7%,75.1%,–,98.6%,89.4%
O=c1[nH][nH]c(=O)c2cc([N+](=O)[O-])ccc12,103%,106%,108%,85.7%,104%,107%,96.8%,117%,100%,100%
O=C1C[C@H](c2ccccc2)[C@H](c2ccccc2)C1,93%,106%,98.7%,81.9%,94.2%,102%,89.7%,–,95.1%,94.9%
CC1=C(/C=C/C(C)=C/C=C/C(C)=C/CO)C(C)(C)CCC1,107%,108%,104%,87.3%,111%,106%,88.6%,98%,–,97.9%
Nc1ccc(CC(=O)O)c(N)c1,113%,101%,102%,89%,105%,104%,89%,62.8%,-27.4% (active),101%
CC(C)OC(=O)c1cc(NC(=S)OC(C)C)ccc1Cl,96.4%,85.8%,93%,80.2%,86.1%,98.7%,53.6%,–,88.8%,75.7%
O=C(O)[C@@H]1[C@H]2C[C@H]3c4[nH]c5ccccc5c4CCN3C[C@@H]2CC[C@@H]1O,30.5%,110%,107%,82.8%,104%,100%,105%,130%,103%,139%
CC1(C)/C(=C\CO)C2CCC1C2 (centres undefined),105%,113%,99.4%,78.5%,89.7%,112%,102%,–,92.3%,107%
C#C[C@H]1CCCCCC1O (some centres undefined),101%,104%,101%,97.1%,109%,116%,101%,99.3%,97.1%,98.4%
